Laboratory results: PubChem BioAssay (Tox21)
Inconclusive results are not listed. Activity calls are given as the source filed them. Calls come from the whole dose curve; as a rule, active = well fitted cell-killing curve with a large enough effect in the repeat runs; inconclusive = weak or mixed curves, or effect the other way; inactive = flat fitted curve, though single readings scatter.

test: qHTS RealTime-Glo MT Cell Viability Assay in HepG2 cells - 0 hour (AID 1224889); conditions: RealTime-Glo luminescence; series mostly up to 76.8 µM; activity change, negative = cytotoxicity: at the top concentration; note: nearly all actives have a fitted effect of over 50% in size
Source text: U.S. Tox21 Program National Center for Advancing Translational Sciences [NCATS] NIH Chemical Genomics Center [NCGC] U.S. Environmental Protection Agency [EPA] National Institutes of Environmental Health Sciences [NIEHS] National Toxicology Program [NTP] U.S. Food and Drug Administration [FDA] Tox21 Assay Overview: Measure of cell viability is critical in the cell-base assay. Analysis of cell viability is necessary for the characterization of cell responses to cytotoxic drugs and environmental stress. A RealTime-Glo MT Cell Viability Assay to monitor cell viability in real time of continues cell culture during 40 hours of compound treatment was used to screen Tox21 10K library compounds in HepG2 cells. The RealTime-Glo MT Cell Viability Assay is a nonlytic, homogeneous, bioluminescent method to measure cell viability in real time using a simple, plate-based method. The assay involves adding NanoLuc luciferase and a cell-permeant prosubstrate to cells in culture. Viable cells reduce the proprietary prosubstrate to generate a substrate for NanoLuc luciferase. This substrate diffuses from cells into the surrounding culture medium, where it is rapidly used by the NanoLuc Enzyme to produce a luminescent signal. The signal correlates with the number of viable cells, making the assay well suited for cytotoxicity studies.
Tox21 Assay Protocol Summary: The mixture of HepG2 cell suspension and reagents were dispensed at 600cells/6 ul/well in 1536-well tissue culture treated black solid bottom plates using a Multidrop dispenser. After the assay plates were incubated at a 37 C/5% CO2 incubator for 5 hours, 23 nL of compounds dissolved in DMSO, positive and negative controls was transferred to the assay plate by a pintool work station. The plates were incubated at 37 C for 40 hours. The luminescence intensity were measured at 0h, 8h, 16h, 24h, 32h and 40h time points using ViewLux plate reader during compound treatment.
% is set by controls: 0 for no effect and ±100 for the full control effect.

| SMILES | activity change, negative = cytotoxicity |
| --- | --- |
| CCCCCCI | -13.4% (inactive) |
| C[N+](C)=CCl | 1.03% (inactive) |
| Nc1c(Br)cc([N+](=O)[O-])cc1[N+](=O)[O-] | 7.15% (inactive) |
| OCCSCSCCO | 5.45% (inactive) |
| CCNc1nc(NC(C)C)nc(OC)n1 | -0.64% (inactive) |
| COc1ccc(C(=O)N2CCCC2=O)cc1 | -2.12% [at 35.3 µM] (inactive) |
| COC(=O)c1c(C(F)F)nc(C(F)(F)F)c(C2=NCCS2)c1CC(C)C | -4.21% (inactive) |
| CCCCCCBr | -0.987% (inactive) |
| ClCCCN1CCN(c2cccc(Cl)c2)CC1 | -5.79% [at 35.3 µM] (inactive) |
| CN(C)CCc1ccc(O)cc1 | -3.79% [at 35.3 µM] (inactive) |
| CCC#N | 2.91% (inactive) |
| Clc1cccc(N2CCNCC2)c1 | 4.1% [at 35.3 µM] (inactive) |
| Oc1c(Cl)cccc1Cl | 4.57% (inactive) |
| COc1cc(OC)nc(NC(=O)NS(=O)(=O)c2ncccc2C(=O)N(C)C)n1 | 3.95% (inactive) |
| CCCCN(CCCCO)N=O | 5% (inactive) |
| CCS(=O)(=O)CCSP(=O)(OC)OC | -0.171% (inactive) |
| CC(C)CC#N | 1.7% (inactive) |
| C=C(C)[C@@H]1CC=C(C=O)CC1 | -6.12% (inactive) |
| O=C(O)c1ccc2[nH]cc(CCCCN3CC=C(c4ccccc4)CC3)c2c1 | -19.6% [at 35.3 µM] (inactive) |
| ClCC(Cl)Cl | 13.5% (inactive) |

| SMILES | activity change, negative = cytotoxicity |
| --- | --- |
| Cc1ncsc1CCCl | 0.178% [at 35.3 µM] (inactive) |
| O=[N+]([O-])c1cc(Cl)c(Cl)c(Cl)c1 | 15% (inactive) |
| C=CCC1=C(C)[C@@H](OC(=O)[C@@H]2[C@@H](C=C(C)C)C2(C)C)CC1=O | -2.5% (inactive) |
| CC(C1CC1)C(O)(Cn1cncn1)c1ccc(Cl)cc1 (stereo not given) | -0.709% (inactive) |
| CN1C(=S)CN=C(c2ccccc2)c2cc(Cl)ccc21 | -15.9% [at 35.3 µM] (inactive) |
| Cc1ncc(CNC(=O)N(CCCl)N=O)c(N)n1 | -5.16% [at 35.3 µM] (inactive) |
| CC(C)[N+](=O)[O-] | 3.83% (inactive) |
| CC(=O)C(Cl)Cl | 2.17% (inactive) |
| O=C(NCO)NCO | -0.0417% (inactive) |
| CCOP(=O)(OCC)OP(=O)(OCC)OCC | -4.05% (inactive) |
| O=C1OC(c2ccc(O)c(S(=O)(=O)O)c2)(c2ccc(O)c(S(=O)(=O)O)c2)c2c(Br)c(Br)c(Br)c(Br)c21 | -0.113% [at 35.3 µM] (inactive) |
| CC1COC2(c3ccccc3Cl)c3cc(Cl)ccc3NC(=O)CN12 (stereo not given) | 9.48% [at 35.3 µM] (inactive) |
| NC(=O)O | -1.05% (inactive) |
| c1ccc(N2CCNCC2)cc1 | 0.672% [at 35.3 µM] (inactive) |
| CCCCOC(=O)[C@@H](C)Oc1ccc(Oc2ccc(C#N)cc2F)cc1 | 3.42% (inactive) |
| CCOP(=O)(N=C1SCCS1)OCC | 4.96% (inactive) |
| CCC(=O)c1ccccc1 | -5.53% (inactive) |
| Clc1ccccc1N1CCNCC1 | 12.2% [at 35.3 µM] (inactive) |
| c1coc(-c2nc3ccccc3[nH]2)c1 | 3.01% (inactive) |
| NC(=S)C(N)=S | 1.55% (inactive) |
